Molecules are shown by their SMILES. Where “and” joins values, the source holds several entries; their conditions need not be identical. Equal entries are not always repeated. Records with an inconclusive call do not appear. A structure can be active in one record and inactive in another. A number with no mark means an inactive call. Calls of active or inactive are those of the source. The call rests on the fitted dose curve; in most records, active means well fitted inhibition curve with a large enough effect; inconclusive means small, poorly fitted or top-dose-only effect; inactive means flat fitted curve, though single readings scatter.

For assay [1], the system named is TAB165. Description: qHTS profiling for inhibitors of Plasmodium falciparum proliferation (AID 504749). The following applies: P. falciparum in erythrocytes, SYBR Green DNA, 72 h; series mostly up to 28.7 µM. The procedure, abridged:
(§1)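 SYBR Green fluorescence of parasite DNA, read after lysis and overnight dark incubation, measured growth over 72 h in erythrocyte culture at 0.3% parasitemia and 2.5% hematocrit. Data normalised to DMSO and 0.29 uM artemisinin, with plate-drift correction.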
Background: qHTS replaces the single test concentration by a dilution series.

Assay [2] concerns W2. The assay is described as above. The following applies: P. falciparum in erythrocytes, SYBR Green DNA, 72 h; series mostly up to 28.7 µM. The procedure, abridged:
as §1

Assay [3] relates to CRL-7250. The assay is described as follows: Cytotoxic Profiling of Annotated Libraries Using Quantitative High-Throughput Screening (AID 1296008). On max response: on the % scale 0 is the no-effect control and ±100 the full control effect. Conditions: Five cell lines viability, CellTiter-Glo ATP luminescence, 48-72 h; max response: hits give low values. The procedure, abridged:
(§2)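 Cytotoxicity was measured as CellTiter-Glo ATP luminescence, read after 10 min at room temperature. Compound treatment of the cells lasted 48 or 72 hr at 37 degrees Celsius in a qHTS format.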

For assay [4], the system named is HEK293. The description is as above. The following applies: Five cell lines viability, CellTiter-Glo ATP luminescence, 48-72 h; max response: hits give low values. The procedure, abridged:
as §2

The subject of assay [5] is HaCat. Described as above. The following applies: Five cell lines viability, CellTiter-Glo ATP luminescence, 48-72 h; max response: hits give low values. The procedure, abridged:
as §2
Background: Cellular ATP, detected with luciferase, serves as a proxy for viable cell number.

The subject of assay [6] is KB-3-1. The description is as above. Conditions: Five cell lines viability, CellTiter-Glo ATP luminescence, 48-72 h; max response: hits give low values. The procedure, abridged:
as §2

Assay [7] has as its system NIH3T3. The assay is described as above. The following applies: Five cell lines viability, CellTiter-Glo ATP luminescence, 48-72 h; max response: hits give low values. The procedure, abridged:
as §2

For assay [8], the system named is HACAT. Description: qHTS assay to identify novel small-molecules to repurpose for Merkel cell carcinoma treatment (AID 1296009). The following applies: MCC and control cell lines, CellTiter-Glo viability, 72 h; at 44.8 µM (top of the series) unless noted. The procedure, abridged: (§3)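 Cell viability, measured as CellTiter-Glo luminescence, was normalized between DMSO and no-cell wells. The cells had been exposed to 8- or 11-point compound dilutions for 72 hr at 37 degree celsius.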

For assay [9], the system named is HEK293T. The description is as above. The following applies: MCC and control cell lines, CellTiter-Glo viability, 72 h; at 44.8 µM (top of the series) unless noted. The procedure, abridged:
as §3

The subject of assay [10] is MCC-13. The assay is described as above. Conditions: MCC and control cell lines, CellTiter-Glo viability, 72 h; series mostly up to 46 µM. The procedure, abridged:
as §3
Further: nearly all actives have a fitted effect of over 60% in size.
Potency means the concentration at half of the fitted maximal effect.

`CC1=CC(=O)c2ccccc2C1=O`: the Potency result in assay [1] and in assay [10] was “inactive” throughout. In [2], the Potency is 6010 nM (active). The max response in assay [3] is 3.35%; in assay [4], 2.41%; in assay [6] it was 1.53%; in [7], -2.61%. Further, the molecule was called inactive in assay [3], in [4], in assay [5], in assay [6], in assay [7] and in assay [8]. Also, the call in [9] was inactive.

`CS(=O)(=O)c1ccc([C@@H](O)[C@@H](CO)NC(=O)C(Cl)Cl)cc1`: the max response was -2.94% in assay [3]; 4.09% in [5]; -5.5% in [6]; 1.24% and 2.73% in assay [7]. Moreover, the call in [3], in assay [5] and in assay [8] was inactive. For the same molecule, in assay [4], the Potency is 2990 nM (active). For the same molecule, in assay [10], the Potency result is “inactive”.

`Cc1cc(NS(=O)(=O)c2ccc(N)cc2)no1`: the max response is -8.57% in [3]; 1.33% and -5.68% in assay [4]; -10.1% in [6]; -3.95% in [7]. In addition, the result in assay [3], in assay [5], in assay [6], in assay [7] and in [8] was inactive. The Potency entry in assay [10] was “inactive”.

Consider `CC(=O)CC(c1ccccc1)c1c(O)c2ccccc2oc1=O` (stereo not given), for which the max response in assay [3] is -2.79%; in assay [5], -6.98%; in [6], 7.33% and -13.6% and 2.81%; in assay [7] it was -11.7% and -5.84%. For the same molecule, the call in assay [3], in assay [4], in assay [5], in assay [8] and in [9] was inactive. In addition, in [10], the Potency entry was “inactive”.

With `C[C@@H]1CN(c2c(F)c(N)c3c(=O)c(C(=O)O)cn(C4CC4)c3c2F)C[C@H](C)N1`, the max response in assay [3] is -4.39%; in [5], -0.171%; in assay [6], 8.25% and 3.23%; in assay [7], 0.0179% and 2.17%. Besides, the molecule was classed as inactive in assay [3], in assay [4] and in assay [5]. Further, the outcome in assay [8] and in [9] was “inactive [at 17.4 µM]” in each case. For the same molecule, in assay [10], the Potency result was “inactive”.

Regarding `CCC(C)(C)c1ccc(CC(C)CN2C[C@@H](C)O[C@@H](C)C2)cc1` (stereo not given in full), the Potency result in assay [1] and in assay [10] was “inactive” each time. The max response is 0.576% in [3]; -0.508% and -3.77% in assay [4]; 0.53% and -5.13% in assay [6]; 3.97% and -6% in assay [7]. Also, the outcome in [3], in assay [5] and in [8] was inactive.

As to `COc1cc2nc(N3CCCN(C)CC3)nc(NC3CCN(Cc4ccccc4)CC3)c2cc1OC`, the Potency in assay [3] was 9350 nM (active).

With `O=C(O)CCn1c2c(c3ccccc31)C[C@H](NS(=O)(=O)c1ccc(F)cc1)CC2`, the max response was -4.51% in assay [3]; 3.39% and -17.8% in assay [4]; 4.42% and 4.82% in [5]; 0.769% and -7.72% in assay [6]; -9.59% and 4.36% in assay [7]. The result in assay [3], in [4], in assay [5], in assay [6], in assay [7] and in [8] was inactive. Further, the result in [9] was inactive. Besides, the Potency entry in assay [10] is “inactive”.

For the molecule `Cc1nnc(C(=O)NC(C)(C)c2nc(C(=O)NCc3ccc(F)cc3)c(O)c(=O)n2C)o1`, the max response in [3] was 1.7% and -8.84%; in assay [4] it was -1.41% and 1.54% and -3.51%; in assay [5] it was -1.85% and 3.43%; in assay [6] it was -0.518% and 8.61%; in assay [7], -3.12% and 2.12%. Besides, the call in [3], in assay [5], in assay [7] and in assay [8] was inactive. Also, in assay [10], the Potency result was “inactive”.

On to `COc1cc([C@@H]2c3cc4c(cc3[C@H](O)[C@H]3COC(=O)[C@H]23)OCO4)cc(OC)c1OC`, for which the Potency is 2240 nM (active) in assay [1]; 1690 nM (active) in assay [2]; 29.9 nM (active) in assay [3]; 42.2 nM (active) in assay [4]; 32.6 nM (active) and 0.8 nM (active) in [6]; 94.4 nM (active) and 2.6 nM (active) in [10]. For the same molecule, the max response is -103% in assay [3] and -87.1% in assay [4]. Moreover, the result in assay [5] and in assay [8] was inactive.

As for `O=NN(CCCl)C(=O)NC1CCCCC1`, the Potency result in [1], in assay [2] and in [10] was “inactive” throughout. In addition, the max response in assay [3] was 4.87%; in [4], 3.97%; in assay [5], 4.22%; in assay [6], 2.75%; in [7], -1.41%. Moreover, the result in assay [3], in [4], in assay [5], in assay [6], in assay [7] and in assay [8] was inactive. Besides, the result in assay [9] was inactive.

Regarding `CCOC(=O)c1ccc(OC(=O)CCCCCN=C(N)N)cc1`, the max response in assay [3] was 1.52%; in assay [4], -2.03%; in assay [5], 4.21%; in [6] it was 1.69% and -0.41%. In addition, the outcome in assay [3], in [4], in assay [5], in assay [7], in assay [8] and in [9] was inactive. In assay [10], the Potency entry was “inactive”.

With `C[C@@H](CN1CC(=O)NC(=O)C1)N1CC(=O)NC(=O)C1`, the Potency was 148 nM (active) in assay [3], 235 nM (active) in [4], 23500 nM (active) in assay [5] and 187 nM (active) in assay [7]. The values for the max response in assay [3], in assay [5] and in assay [6] were 0.572%, -7.01% and 7.8%, respectively. Further, in assay [10], the Potency result was “inactive”.

The values are drawn from PubChem BioAssay (NCATS).
